This is a sample that favours compounds with a hit; in the whole collection about 9.2% have one here.
NPC1 promoter act: activators of NPC1 promoter | Potency, µM (doses to about 9.22 µM), for inactives: top-dose activation, hits mostly activators | 320,000 tested, 2.4% active | Huh7 NPC1 promoter luciferase reporter, 24 h; also: % of control where 0% means no effect; nearly all actives have a fitted effect of over 60% in size
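Luminescence from an NPC1 promoter-driven luciferase reporter in stably transfected Huh7 cells was measured after 24 h compound treatment at 37 °C, followed by 10 min ambient incubation with luciferase detection reagent.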
ELG1 DNA repair: ELG1-dependent DNA repair inhibition | Potency, µM (highest dose often 46.1 µM), inactives show at the highest dose activity change, negative = inhibition, actives largely listed as inhibitors | 330,000 tested, 2.3% active | AID 504467 | HEK293T ELG1-luciferase reporter, luminescence, 16 h; DNA damage induced by 5-fluorouridine; also: % is scaled to controls: 0 for no effect and ±100 for the full control effect; nearly all actives have a fitted effect of over 55% in size
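Step one: seed 2,000 cells per well. Step two: pin-transfer compound or DMSO alongside 5-fluorouridine. Step three: incubate 16 hr, 37 °C, 5% CO2. Step four: add ONE-Glo, wait 30 min, read luminescence.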
SMN2 splice up: increases expression of the SMN2 splice variant | HEK293 SMN2-luciferase splicing reporter, luminescence, 30-36 h | Potency, µM (doses to about 46.1 µM), for the others: top-dose activity change, positive = activation, hits mostly activators | 210,000 tested, 2.8% active | AID 1458; also: % of control where 0% means no effect; nearly all actives have a fitted effect of over 55% in size
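HEK293 cells carry an SMN2 […]–luciferase reporter in which exon 7 inclusion puts luciferase in frame. Cells were plated 10-12 h before compound addition, then incubated 30-36 h at 37C. ONE-Glo luminescence was read; sodium butyrate at 4.5 mM final served as control.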
FLuc counter: inhibits or activates purified firefly luciferase, miR-21 counter-screen; P08659; purified FLuc, Km substrates, luminescence inhibition; Potency, µM (top dose mostly 57.5 µM), inactives show at the highest dose activity change, negative = inhibition, hits mostly inhibitors; 360,000 tested, 6.9% active; AID 588342;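 also: plate controls were vehicle for no effect and reference inhibitor for full effect; nearly all actives have a fitted effect of over 55% in size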
Target sequence (P08659 whole entry, looked up): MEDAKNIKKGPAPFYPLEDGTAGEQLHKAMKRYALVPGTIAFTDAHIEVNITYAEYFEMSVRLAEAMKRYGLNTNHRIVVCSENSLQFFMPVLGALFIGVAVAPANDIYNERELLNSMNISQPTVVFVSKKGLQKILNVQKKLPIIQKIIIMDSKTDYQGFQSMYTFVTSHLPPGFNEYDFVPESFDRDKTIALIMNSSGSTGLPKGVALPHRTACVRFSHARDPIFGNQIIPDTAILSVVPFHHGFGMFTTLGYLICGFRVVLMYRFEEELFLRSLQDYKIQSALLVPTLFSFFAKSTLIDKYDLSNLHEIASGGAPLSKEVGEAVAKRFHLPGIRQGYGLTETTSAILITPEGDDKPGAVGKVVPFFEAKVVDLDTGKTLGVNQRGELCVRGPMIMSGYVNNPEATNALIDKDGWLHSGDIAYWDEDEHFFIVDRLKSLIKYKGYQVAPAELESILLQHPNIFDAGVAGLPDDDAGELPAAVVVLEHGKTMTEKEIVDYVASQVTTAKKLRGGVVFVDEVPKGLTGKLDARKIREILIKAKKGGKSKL
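Purified P. pyralis luciferase (10nM final) with 10uM D-luciferin and 10uM ATP (Km levels) in 50mM Tris acetate pH 7.5, 10mM Mg acetate, 0.01% Tween-20, 0.05% BSA; qHTS 6-point titration, ~60 µM downward; luminescence read.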
ELG1 genotox: genotoxicity induction in ELG1-luciferase HEK293T cells; AID 504466; Potency, µM (highest dose often 46 µM), for inactives: top-dose activity change, positive = activation, most hits filed as activators; HEK293T ELG1-luciferase reporter, luminescence, 16 h; 330,000 tested, 1.3% active; also: % of control where 0% means no effect; nearly all actives have a fitted effect of over 60% in size
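Genotoxicity was scored as increased ELG1-luciferase reporter signal, measured by ONE-Glo luminescence (30 min, room temperature). Compound or vehicle exposure of the HEK293T reporter cells lasted 16 hr at 37°C.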
Rab9 prom act: activates the Rab9 promoter; Potency, µM (series often up to 9.22 µM), inactives show top-dose activation, negative = inhibition, actives largely listed as activators; Huh7 Rab9 promoter-luciferase reporter, luminescence, 24 h; AID 485297; 320,000 tested, 2.8% active; also: % of control where 0% means no effect; nearly all actives have a fitted effect of over 60% in size
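Quantitative HTS format; Huh7 Rab9-luciferase reporter cells (1500/well) receive compound 2 h post-plating, incubate 24 h at 37 °C, then get luciferase reagent for 10 min before luminescence reading.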
* = called active by the depositor; u = inconclusive; x = no result given; [ ] = remark or other dose. Calls follow the shape of the dose curve; as a rule, active = well fitted curve in the direction sought with a large enough effect; inconclusive = small, poorly fitted or top-dose-only effect, or another doubt; inactive = no such curve, though single readings can be large; an effect the other way counts as inactive or inconclusive. Potency is read from the fitted curve at half-maximal effect.

SMILES	NPC1 promoter act	ELG1 DNA repair	SMN2 splice up	FLuc counter	ELG1 genotox	Rab9 prom act
COc1ccc(-n2c(-c3ccc(Cl)cc3)c[n+]3c2CCCCC3)cc1	-17%	5.8µM*	x	-1%	-10%	-36%
Cc1ccc(-c2nnc(-c3ccc4c(c3)OCO4)o2)cc1	1µM*	u	11µM*	1.3µM*	6.5µM*	0.71µM*
CCN(CC)CCNC(=O)c1ccc2c(c1NCCO)C(=O)c1ccccc1C2=O	-3%	13µM*	x	u	-4%	-11%
Cc1ccc(C)c(NC(=O)CCOc2ccccc2)c1	-2%	-18%	-13%	0%	-5%	-8%
CCc1cccc(NC(=O)CN2c3ccccc3S(=O)(=O)c3ccccc32)c1	x	x	x	-17%	x	x
COc1cc(/C=C2\SC(=S)N(CCC(=O)NCCc3ccccc3)C2=O)cc(OC)c1OC	-1%	1%	x	1%	0%	-2%
O=C(O)c1ccc(N2C(=O)CC(N3C(=O)/C(=C/c4ccc(Cl)cc4)SC3=S)C2=O)cc1 (centres undefined)	-1%	1%	x	17µM*	-2%	1%
Cc1onc(C(=O)Nc2sc3c(c2C#N)CCCC3)c1[N+](=O)[O-]	3%	-3%	x	13µM*	7%	u
Cc1ccc(NC2=C/C(=N\S(=O)(=O)c3cccs3)c3ccccc3C2=O)c(C)c1	u	u	-98%	u	-12%	u
COc1ccc(-c2ccc(C#N)c(SCC(=O)NCc3ccco3)n2)cc1OC	-4%	u	x	-1%	0%	-3%
O=C(Nc1ccc(F)cc1)Nc1cccnc1Cl	23%	u	x	17µM*	4%	u
C=C1C[C@@]23CC[C@H]4[C@@](C)(CCC[C@@]4(C)C(=O)O)[C@@H]2CC[C@]1(O)C3	-2%[46.1 µM]	x	x	x	x	-5%[46.1 µM]
Cc1nnc(SCC(=O)Nc2ccc3c(c2)OCCO3)s1	5%	5%	1%	u	2%	0%
CCc1nnc(NC(=O)C23CC4CC(CC(C4)C2)C3)s1	u	u	x	11µM*	u	u
CC(=O)N1c2ccc(S(=O)(=O)N(C)Cc3ccco3)cc2CC1C (centres undefined)	-4%	24%	x	5%	-1%	3%
COc1ccc(OC)c(/C=N/NC(=O)c2cc3c(OC)c(OC)ccc3[nH]2)c1	-2%	u	17%	4.8µM*	0%	3%
Cc1cc([N+](=O)[O-])ccc1NC(=O)c1cc2ccccc2o1	u	u	x	u	-4%	2.5µM*
Cc1cc(Nc2ncc(Cl)cc2Cl)n(-c2ccccc2)n1	-2%	24%	-21%	-5%	7%	-6%
Cc1c(OCC(F)(F)F)ccnc1CSc1nc2ccccc2[nH]1	u	u	-21%	12µM*	16%	u
CCOC(=O)c1sc(N2C(=O)c3oc4ccc(C)cc4c(=O)c3C2c2ccccc2F)nc1C (centres undefined)	x	x	8%	2%	x	x
O=C(Nc1ccc(N2CCOCC2)c(Cl)c1)c1cccc(F)c1	1.1µM*	u	10µM*	4.3µM*	2.3µM*	1.6µM*
COCCNC(=O)/C(C#N)=C/c1cc(C)n(-c2ccc(C)cc2)c1C	1.6µM*	u	x	0.95µM*	4.1µM*	1.6µM*
O=C(c1ccco1)n1nc(-c2ccco2)nc1SCc1ccccc1	-5%	u	8%	-9%	u	u
Cc1[nH]n(-c2ccc([N+](=O)[O-])cc2)c(=O)c1C=NCCc1c(C)[nH]c2ccccc12	-4%	26µM*	-25%	-1%	-11%	1%
O=C(OCCOc1cccc(Cl)c1)c1ccc2ncsc2c1	-2%	-1%	x	u	-12%	4%
SMILES	NPC1 promoter act	ELG1 DNA repair	SMN2 splice up	FLuc counter	ELG1 genotox	Rab9 prom act
O=[N+]([O-])c1cccnc1NCCc1c[nH]c2ccccc12	3.5µM*	u	x	u	13µM*	2.5µM*
CC1CCCN(C(=O)c2ccc3c(=O)n(C4CCCC4)c(=S)[nH]c3c2)C1 (centres undefined)	-19%	u	-70%	-12%	-7%	-29%
O=C(Cc1ccc(Cl)cc1)c1ccc(O)cc1	3.5µM*	u	x	15µM*	u	3.5µM*
COc1cccc(N2CCN(C(=O)C3CCN(S(=O)(=O)c4c(C)noc4C)CC3)CC2)c1	x	x	8%	1%	x	x
Cn1c(SCC(=O)Nc2nnc(-c3ccccc3)o2)nnc1C1CC1	1%	19%	x	13µM*	1%	0%
Cc1cc(C(=O)NC2Cc3ccccc3C2)c(C)o1	2.5µM*	u	x	21µM*	u	3.2µM*
Nc1ccc(N2CCN(c3ccc(F)cc3)CC2)cc1	14%	6.5µM*	-18%	1%	-6%	1%
CCN1CCN(Cc2c(O)ccc3c(=O)c(Oc4ccccc4Cl)c(C(F)(F)F)oc23)CC1	x	x	u	3%	x	x
O=C(N/N=C/c1cccc(C(F)(F)F)c1)c1ccccc1O	18%	20%	-9%	6.7µM*	3%	15%
Cc1cc(C)cc(Nc2ncnc3c2nc2n3CCCC2)c1	x	x	x	-13%	x	x
COc1cccc(CNCCSc2nnnn2C)c1OCc1ccccc1	x	x	u	-5%	x	x
CCSc1nnc2ccc(-c3ccc(OC)c(OC)c3)nn12	0%	u	x	u	u	-1%
CC(=O)c1ccc(N2CCN(C(=O)C3CCCN(c4ncnc5c4nc4n5CCCCC4)C3)CC2)cc1 (centres undefined)	-3%	2.3µM*	x	-3%	-11%	-3%
O=C1CSC(=S)N1/N=C/c1ccc2c(c1)OCCO2	-4%	-2%	x	17µM*	0%	-4%
Cc1ccc(C(=O)Nc2ccc(N3CCCC3)cc2)cc1	u	u	11µM*	u	u	1.8µM*
CCC(=O)Nc1nc2ccc([N+](=O)[O-])cc2s1	20%	-5%	x	-18%	-1%	3%
COc1cc(/C=C(\C#N)c2nc3ccc(C)cc3[nH]2)ccc1OCc1ccc(C)cc1	x	x	-6%	0%	x	x
Nc1ncnc2c1ncn2[C@@H]1O[C@H](C(=O)NC2CC2)[C@@H](O)[C@H]1O	x	x	6%	x	x	x
Cc1cc(/C=C2\NC(=O)NC2=O)c(C)n1-c1cccnc1	22%	8%	x	15µM*	17%	1%
C=CCNC(=O)N1CCc2nc(CCCC)c3c(c2C1)CO[C@@H](C)C3	x	x	7%[9.22 µM]	x	x	x
O=C(N/N=C\c1ccncc1)c1ccc(Br)s1	-4%	u	x	15µM*	9%	5%
